Most compounds without a hit are left out; they make up all but 17% or so of the library.
TDP1 cell noCPT: qHTS for Inhibitors of human tyrosyl-DNA phosphodiesterase 1 (TDP1): qHTS in cells in absence of CPT; DT40 Tdp1-/- hTDP1 cells, no CPT, ATP luminescence, 48 h; 420,000 tested, 15% active; Potency, µM (doses to about 46.2 µM), without a hit: at the top dose activity change, negative = growth inhibition, actives largely listed as inhibitors; note: % is set by controls: 0 for no effect and ±100 for the full control effect; nearly all actives have a fitted effect of over 55% in size
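Camptothecin absent (DMSO only). Human TDP1-complemented DT40 knockout cells, 400 cells/well, 37 °C for minimum 48 hr; ATP measured via CellTiter-Glo, 30 min dark incubation, luminescence.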
HT1080 IDH1KD tx: kills HT-1080 cells with IDH1 knockdown; HT-1080 IDH1 knockdown viability, ATP luminescence, 48 h; Potency, µM (doses to about 46.1 µM), without a hit: at the top dose activity, negative = toxicity, actives largely listed as cytotoxic; 360,000 tested, 2% active; AID 686971;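 note: 0% = DMSO wells and -100% = cell-free medium wells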
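HT-1080-IDH1KD cells (IDH1 knocked down), 750/well in RPMI with 5% FBS, treated with compound 48 h at 37 degrees C. Viability by CellTiter-Glo luminescence, normalised to DMSO and no-cell wells; concentration-response curves classed.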
TGFb inhibitor: blocks TGF-b signaling. HepG2 CAGA-GFP TGF-b/SMAD3 reporter, GFP fluorescence, 18 h; TGF-beta stimulated, 500 pg/mL final. 410,000 tested, 1.2% active. Potency, µM (doses to about 46.1 µM), for inactives: at the highest dose activity, negative = inhibition, actives largely listed as inhibitors; note: % is set by controls: 0 for no effect and ±100 for the full control effect; nearly all actives have a fitted effect of over 65% in size
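Smad-responsive CAGA-GFP expression was quantified in HEPG2 cells exposed to compounds and 500 pg/mL final TGF-beta for 18 h at 37 degrees C; unstimulated wells defined full inhibition.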
TDP1 cell CPT: growth inhibition of DT40 Tdp1-/-;hTDP1 cells with camptothecin (screen for TDP1 inhibitors) | chicken DT40 Tdp1-/-;hTDP1 cells + 20 nM CPT, ATP luminescence, 48 h | Potency, µM (series often up to 46.2 µM), without a hit: top-dose activity change, negative = growth inhibition, most hits filed as inhibitors | 420,000 tested, 12% active | AID 686979; note: % is set by controls: 0 for no effect and ±100 for the full control effect; nearly all actives have a fitted effect of over 55% in size
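Chicken DT40 Tdp1-/- cells complemented with human TDP1, 400 cells/well, exposed to compounds plus 20 nM camptothecin for at least 48 h at 37 C; viability read as ATP content by CellTiter-Glo luminescence.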
HT1080-NT tox: kills 2HG-producing HT-1080-NT fibrosarcoma cells | 360,000 tested, 1.6% active | Potency, µM (doses to about 46.1 µM), for the others: at the highest dose activity, negative = less viability, usual class: cytotoxic | HT-1080-NT fibrosarcoma viability, CellTiter-Glo ATP luminescence, 48 h;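 note: NT is the 2HG producing partner of a matched IDH1 knockdown line; 0% = DMSO-treated cells and -100% = media-only wells without cells; nearly all actives have a fitted effect of over 55% in size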
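Luminescent CellTiter-Glo readout after 48 hours of compound exposure at 37 degrees C defined viability of HT-1080-NT cells. Activity was normalized to DMSO wells and cell-free media wells; concentration-response curves were fitted and assigned curve classes.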
HepG2 tox: HepG2 cytotoxicity, counter-screen for TGF-b inhibitors. HepG2 CAGA-GFP viability, ATP luminescence, 18 h. Potency, µM (doses to about 46.1 µM), without a hit: at the top dose activity change, negative = cytotoxicity, actives largely listed as cytotoxic. 410,000 tested, 0.76% active. AID 588856
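HepG2 CAGA-GFP cells (1000/well, DMEM with 1% FBS) received compound, then TGF-beta at 500 pg/mL final, and were incubated 18 hours at 37 degrees C. Viability was read by CellTiter-Glo luminescence. Media-only wells were set as complete cell-killing and DMSO as no toxicity.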
The depositor's hits bear a star; ? = inconclusive; / = not tested or not shown; ! = a repeat was not active; [ ] = remark or other dose. Calls come from the whole dose curve; as a rule, active = well fitted curve in the direction sought with a large enough effect; inconclusive = small, poorly fitted or top-dose-only effect, or another doubt; inactive = no such curve, though single readings can be large; an effect the other way counts as inactive or inconclusive. Potency is the fitted concentration of half-maximal effect.

SMILES	TDP1 cell noCPT	HT1080 IDH1KD tx	TGFb inhibitor	TDP1 cell CPT	HT1080-NT tox	HepG2 tox
Cc1noc(C)c1CSc1nnc2n(-c3ccccc3)c(=O)c3ccccc3n12	-8%	-9%	0%	?	16%	8%
O=C(NC(=S)NNC(=O)c1cc2ccccc2cc1O)c1ccco1	?	?	0%	?	-10%	-3%
O=S(=O)(NCCOC12CC3CC(CC(C3)C1)C2)c1cccc2nsnc12	15µM*	-20%	11%	18µM*	-13%	-17%
COc1ccccc1N1CCN(C(=O)c2ccc(Cn3c(=S)[nH]c4cc5c(cc4c3=O)OCO5)cc2)CC1	?	16%	-16%	?	13%	-23%
O=C(COc1ccccc1Cl)NCCNC(=O)c1ccccn1	-14%	1%	-1%	-4%	-1%	-6%
Cc1cnc2ccc(I)cc2c1/C=C/c1ccc(N(C)C)cc1	4.5µM*	/	-2%	?	/	-26%
CC(C)Cc1cc(C(=O)Nc2ccc(Br)cc2)no1	9%	-7%	-12%	3%	1%	-27%
CC(C)c1ccc(-c2noc(SCC(=O)N(C)c3ccc(F)cc3)n2)cc1	23µM*	/	?	26µM*	/	-45%
O=C(NCc1cccc(Br)c1)c1ccc(-n2cnc3cccnc32)cc1	?	/	0%	?	/	-10%
COc1cc(C(C)=O)ccc1Oc1cc(NN2CCCCC2)c([N+](=O)[O-])cc1[N+](=O)[O-]	?	-6%	19%	23µM*	-6%	22%
Cc1cc(OC2CCCCC2)nc(NCc2ccccc2)n1	5%	16%	4%	4%	18%	19%
CC(C)CCn1c(SCC(=O)c2ccccc2)nc2c1c(=O)[nH]c(=O)n2C	-36%	-1%	-1%	?	0%	-6%
Cc1ccc(F)cc1NC(=O)CSc1nc(-c2cccs2)cc(C(F)(F)F)n1	?	/	-8%	?	/	-36%
COc1ccccc1-n1c(=O)[nH]c2c(C(N)=O)nc(CC(C)C)nc21	-21%	-2%	1%	-23%	18%	-8%
O=C(NNC(=O)c1ccc(O)c(Cl)c1)c1cccc(S(=O)(=O)N2CCOCC2)c1	?	-6%	0%	-19%	-30%	-22%
CC1(C)CC(=O)C2=C(C1)OC1=C(C(=O)CC(C)(C)C1)C2c1ccc(O)cc1O	4µM*	5µM*	7.1µM*	2µM*	5.6µM*	7.1µM*
COc1ccc(C)cc1S(=O)(=O)N1CCOCC1	?	-3%	-3%	?	11%	6%
COCCNc1ncnc2c1c(-c1ccccc1)cn2-c1cccc(Cl)c1	?	/	-20%	?	/	-35%
COc1cccc(C(C)=NNc2ccc([N+](=O)[O-])cc2[N+](=O)[O-])c1OC	21µM*	2%	?	?	9%	-61%
OC(c1cccc(Cl)c1)c1ncc(-c2cccc(C(F)(F)F)c2)[nH]1 (configuration not stated)	23µM*	?	?	?	?	-63%
Clc1cccc(C=NC=Nc2cccc(Cl)c2)c1	-6%	/	/	4%	/	/
Cc1c(OCC(=O)NC2CC(C)(C)NC(C)(C)C2)ccc2c1oc(=O)c1ccccc12	12µM*	3%	10%	?	16%	-11%
Cc1cccc(Cl)c1NC(=S)N1CCN(c2ccc([N+](=O)[O-])cn2)CC1	26µM*	-1%	2%	?	-1%	-1%
COc1cccc(CCNC(=O)Cn2c(-c3cccs3)cc3ccccc32)c1	?	/	?	21µM*	/	-38%
C/C(=N\Nc1nc(-c2ccccc2O)nc2ccccc12)c1ccccc1	7.3µM*	2%	-12%	?	14%	-11%
SMILES	TDP1 cell noCPT	HT1080 IDH1KD tx	TGFb inhibitor	TDP1 cell CPT	HT1080-NT tox	HepG2 tox
Cc1ccnc(N/C=C(\C#N)c2nc(-c3cccc(Br)c3)cs2)c1	18µM*	?	66%	21µM*	-11%	-16%
CC(C)C[C@H]1CN=C(Nc2ccccc2)N1CCCCc1ccccc1	?	-7%	-1%	26µM*	-18%	-37%
O=C(CSCSCC(=O)Nc1ccc2c(c1)OCO2)Nc1ccc2c(c1)OCO2	?	?	?	15µM*	?	-32%
COc1ccc(CN(C)c2ncnc3sccc23)c(OC)c1OC	21µM*	?	?	12µM*	?	-19%
CCOC(=O)C1=C(C)NC(=O)CC1c1ccccc1OC (configuration not stated)	1%	12%	0%	-25%	2%	5%
O=C1CCCC2=C1C(c1ccc(Cl)cc1)n1c(s/c(=C\c3ccc4ccncc4c3)c1=O)=N2 (configuration not stated)	21µM*	10%	19%	?	13%	-50%
Cc1ccc(-c2nnc(N3CCN(C(=O)Cn4c(=O)n(C)c5ccccc54)CC3)c3ccccc23)cc1	16µM*	-25%	10%	?	1%	3%
O=C(CCCCCn1c(=S)[nH]c2cc3c(cc2c1=O)OCO3)N1CCN(c2ccccc2)CC1	-11%	18%	3%	?	6%	0%
OC(c1cccnc1)c1ccc2c(c1)CN(Cc1cccc3c1OCO3)CCO2 (configuration not stated)	-19%	/	/	0%[9.04 µM]	/	/
COc1cccc(-c2nn[nH]n2)c1O	1%	17%	?	-12%	14%	15%
Cc1nnsc1NC(=O)OCc1ccc(C(C)(C)C)cc1	8.2µM*	-29%	?	15µM*	-23%	-25%
CCC(Sc1nnc(C)n2c1cc1occc12)C(=O)Nc1ccccc1F (configuration not stated)	26µM*	/	?	21µM*	/	-25%
CCn1cc(/C=C(\NC(=O)c2cc(OC)c(OC)c(OC)c2)C(=O)NCCCn2ccnc2)c2ccccc21	?	/	-2%	-27%	/	-50%
CC(C)(C)NC(=O)Nc1nnc(SCC(=O)NC2CCCCC2)s1	?	-10%	14%	?	-11%	11%
CC(=O)Nc1ccc(NC(=O)c2cc3c(=O)n(Cc4cccnc4)ccc3nc2C)cc1	-20%	/	-2%	-5%	/	18µM*
